ALOX15 inhib = inhibitors of human 15-lipoxygenase (ALOX15); purified 15hLO-1, xylenol orange hydroperoxide absorbance; Potency, µM (highest dose often 57.1 µM), usual class: inhibitors; hit rate 1.4% among 74,000; also: nearly all actives have a fitted effect of over 55% in size
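Inhibition is scored from a chromogenic endpoint. After 15 min enzyme-compound contact, arachidonic acid (50 uM final) reacts 6 min with 40 nM 15hLO-1 at room temperature, then Fe-XO reagent is added for 30 min and absorbance ratio recorded.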
ERK AVP block = inhibitors of vasopressin-stimulated ERK signaling pathway | HEK293-V1b, vasopressin-stimulated pERK AlphaScreen | Potency, µM (doses to about 57.5 µM), usual class: inhibitors | hit rate 0.99% among 72,000; also: nearly all actives have a fitted effect of over 55% in size
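HEK293 cells stably expressing V1b receptor, preincubated 30 min at 37 °C with compound, then stimulated 5 min with 25 nM vasopressin. Phospho-ERK by AlphaScreen SureFire after 5 h RT; normalized to DMSO and vasopressin; AC50 by Hill fit.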
Caspase-1 inhib = allosteric or competitive inhibitors of human caspase-1 | P29466 | Caspase-1 enzyme, Ac-WEHD-AFC fluorogenic rate | Potency, µM (series often up to 57.5 µM), hits mostly inhibitors | hit rate 0.03% among 75,000
Tau filament bind = tau filament binding | recombinant tau filaments, thioflavin S fluorescence, 15 h; filaments grown with octadecylsulfate alongside compound | AID 596 | hit rate 2% among 71,000 | Potency, µM (doses to about 57.1 µM) | P10636;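 also: actives lower thioflavin S fluorescence by blocking filaments or displacing dye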
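His-tagged recombinant human tau (exons 2, 3, 10; 1 uM final) fibrillized with 30 uM sodium octadecylsulfate, 15 h at 37 C, in pH 7.4 HEPES buffer with 10 uM thioflavine S and 5 mM DTT. Reduced ThS fluorescence (450/510 nm) marks activity.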
Casp7 inh = allosteric or competitive inhibitors of human caspase-7; AID 889; hit rate 0.02% among 75,000; P55210; Potency, µM (top dose mostly 57.5 µM), usual class: inhibitors; recombinant caspase-7, Ac-DEVD-AFC fluorescence rate; active = well fitted inhibition curve with a large enough effect in the main read-out, with a control signal flat, not every such curve was filed as active; inconclusive = small, poorly fitted or top-dose-only effect, or a change in a side signal
Hits are given with their value; . = inactive; ? = inconclusive; / = no result given; ! = not confirmed by another sample; [ ] = dose if it differs, or a comment. An excerpt weighted towards active compounds, which were near 3.9% of everything screened. Unless noted, calls follow the shape of the dose curve; as a rule, active = well fitted curve in the direction sought with a large enough effect; inconclusive = small, poorly fitted or top-dose-only effect, or another doubt; inactive = no such curve, though single readings can be large; an effect the other way counts as inactive or inconclusive.

SMILES	ALOX15 inhib	ERK AVP block	Caspase-1 inhib	Tau filament bind	Casp7 inh
O=C1C=CC(=O)C2=C1C1c3ccccc3C2c2ccccc21	0.794µM	.	.	/	.
CN(C)c1ccc(N=Cc2nc(-c3ccccc3)oc2O)cc1	.	12.6µM	.	.	.
Cc1cc(C)c2cc(CN(CCO)C(=O)Nc3ccc(Cl)cc3)c(=O)[nH]c2c1	?	32µM	.	.	.
CCC(=O)Nc1nc2cc(OC)ccc2s1	.	.	.	.	.
Cc1nc2ccc(F)cc2cc1C(=O)NCC1CCCO1 (configuration not stated)	.	.	.	13µM	.
Cc1ccc(OCC(=O)Nc2ccc(S(=O)(=O)Nc3onc(C)c3C)cc2)cc1	.	.	.	.	.
CCOc1ccc(NC2c3ccccc3C(=O)N2Cc2ccco2)cc1 (configuration not stated)	.	?	.	16µM	.
CC(=C/C=C/C(C)=C/C=C/C=C(C)/C=C/C=C(C)/C=C/C(=O)O)/C=C/C(=O)O	.	.	.	25.1µM	.
COc1ccccc1NC(=O)c1cc2ccc(O)cc2o/c1=N\O	.	32µM	/	.	?
Nc1ncnc2nc(-c3ccc(N4CCOCC4)nc3)cc(-c3cccc(Br)c3)c12	10µM	.	/	/	?
O=C(CSc1nc2ccccc2c(=O)[nH]1)c1cccs1	.	.	.	.	.
O=C(CCc1nc2ccccc2[nH]1)NCc1ccc2c(c1)OCO2	.	.	.	.	.
Cc1ccc(S(=O)(=O)N2CCC(C(=O)OC(C)C(=O)NCc3ccc4c(c3)OCO4)CC2)cc1 (configuration not stated)	.	.	.	.	.
Nc1nc(-c2ccco2)c(-c2ccco2)s1	20µM	?	?	?	?
Cc1nc(Nc2ccccc2)c2nc(-c3ccccc3)n(CCN3CCOCC3)c2n1	20µM	.	.	.	.
OC[C@H](S)CS	.[11.4 µM]	.[11.5 µM]	.[11.5 µM]	.[11.4 µM]	.[11.5 µM]
Cc1ccccc1-c1cc(Nc2ccccc2)ncn1	.	?	.	.	.
COc1ccc(N2CSC3=C(C#N)C(c4cccc(OC)c4OC)CC(=O)N3C2)cc1 (configuration not stated)	?	.	.	?	.
CC(C)C[C@@H](CC(=O)N[C@@H](CCCN)CC(=O)N[C@@H]1CCCC[C@H]1C(=O)N[C@H](CC(=O)N[C@@H](CCC(=O)O)CC(=O)O)Cc1c[nH]c2ccccc12)NC(=O)[C@@H]1CNCC[C@H]1N	/	/	/	.	/
OCc1c[nH]c2ccccc12	.	.	.	.	.
CCN(CC)C(C)CN1c2ccccc2Sc2ccccc21 (configuration not stated)	25µM	.	.	/	.
Cc1ccc2nc(NC(=O)CN(C)S(=O)(=O)c3cccc4nsnc34)sc2c1	.	.	.	16µM	.
Cc1ccc2[nH]c(=O)c(C(c3nnnn3CC3CCCO3)N3CCCc4ccccc43)cc2c1 (configuration not stated)	1.26µM	.	.	.	.
N#CC1=C(N)Oc2n[nH]c(-c3ccccc3)c2C1c1cccnc1 (configuration not stated)	.	.	.	.	.
CCOC(=O)c1c(C2COc3ccccc3O2)csc1N (configuration not stated)	?	32µM	.	.	.
SMILES	ALOX15 inhib	ERK AVP block	Caspase-1 inhib	Tau filament bind	Casp7 inh
CN1CCN(c2nc3ccccc3nc2C(C#N)C(=O)OC2CCCCC2)CC1 (configuration not stated)	.	.	.	0.631µM	.
O=c1c(CCc2ccccc2)nc2cnc(N3CCOCC3)nc2n1-c1ccccc1	.	.	/	.	?
Cc1ccc(Cl)cc1N1CCN(C(=O)CCS(=O)(=O)c2cccc3nonc23)CC1	.	.	.	12.6µM	.
COc1cc2[nH]c(=S)n(CC3CCCO3)c(=O)c2cc1OC (configuration not stated)	.	.	.	.	.
CC(=NCC(=O)O)c1ccccc1	.[11.4 µM]	.[11.5 µM]	.[11.5 µM]	.[11.4 µM]	.[11.5 µM]
O=C(O)C1CC(=O)N(CCC23CC4CC(CC(C4)C2)C3)C(=Nc2ccccc2)S1 (configuration not stated)	.	/	.	/	?
CN(Cc1ccco1)c1ncncc1-c1ccc2c(c1)OCO2	.	?	.	.	.
CCCC[C@]1(C2CCCC2)Cc2cc(OCC(=O)O)c(Cl)c(Cl)c2C1=O	.	.	.	.	.
COc1cc2c(cc1OC)-c1cc(NCc3ccccn3)nc(=O)n1CC2	13µM	?	.	.	.
COc1ccc(-c2cc(C(=O)N/N=C\c3cc(OC)c(OC)c(OC)c3)[nH]n2)cc1	.	/	.	/	.
O=C(O)[C@@H]1[C@@H]2C[C@@H]3[C@@H](OC(=O)[C@@H]31)[C@H]2Br	.[11.4 µM]	.[11.5 µM]	.[11.5 µM]	.[11.4 µM]	.[11.5 µM]
CC(C)CN1CCCC2(CCN(C(=O)c3ccco3)CC2)C1	.	.	.	.	.
c1ccc(-c2csc3ncn4cnnc4c23)cc1	.	6.3µM	.	.	.
Cc1cccc(NC(=O)C2CCN(S(=O)(=O)c3cccc4cccnc34)CC2)n1	.	10µM	.	.	.
O=C(CCN1c2ccccc2Sc2ccccc21)OCc1nnc(-c2ccccc2)o1	?	.	.	.	/
CCc1c(C)nc2ncnn2c1NCCc1ccc(OC)c(OC)c1	.	.	.	.	.
CCOCC(=O)Nc1nc2ccc(OC)cc2s1	.	.	.	.	.
O=c1cnc2cncnc2n1Cc1ccccc1	.	.	.	.	.
CC(=O)C1=C(C)NC(SCC(=O)c2ccccc2)=C(C#N)C1c1ccco1 (configuration not stated)	?	.	/	.	?
Cc1csc(NC(=O)CNS(=O)(=O)c2cccs2)n1	.	.	.	.	.
O=C(CCS(=O)(=O)c1cccc2nonc12)N1CCCc2ccccc21	.	.	.	.	.
Clc1ccccc1-c1cncnc1NCc1cccs1	?	?	.	.	.
O=C(Nc1ccc(Cc2ccncc2)cc1)c1ccc(S(=O)(=O)N2CCOCC2)cc1	.	.	.	.	.
N#CCCN1CCN(C(=S)c2ccc(-c3ccc(Cl)c(Cl)c3)o2)CC1	?	.	.	12.6µM	.
CC(C)[C@](N)(C(=O)O)c1ccccc1	.[11.4 µM]	.[11.5 µM]	.[11.5 µM]	.[11.4 µM]	.[11.5 µM]
SMILES	ALOX15 inhib	ERK AVP block	Caspase-1 inhib	Tau filament bind	Casp7 inh
COc1ccccc1OCc1nnc(SCC(=O)c2cc(Cl)ccc2OC)o1	.	32µM	.	.	.
N#CCCN1CCN(Cc2cc(-c3ccccc3)ccc2O)CC1	.	.	.	.	.
O=C(c1ccncc1)N1CCC2(CCCN(Cc3nccs3)C2)CC1	0.2µM	.	.	.	.
COc1cc(OC)c(C2CC(=O)N3CN(c4ccccc4C)CSC3=C2C#N)cc1OC (configuration not stated)	?	.	.	.	.
Cc1ccc2c(c1)N(C(=O)CSc1nncn1C)C(C)(C)c1ssc(=S)c1-2	?	?	.	15.8µM	.
CC[C@@H](Nc1ncnc2nc[nH]c12)C(=O)O	.[11.4 µM]	.[11.5 µM]	.[11.5 µM]	.[11.4 µM]	.[11.5 µM]
COc1ccc(N2CCN(C(=O)c3ccc(NS(=O)(=O)c4ccccc4)cc3)CC2)cc1	5µM	.	.	.	.
Oc1ccccc1CNc1nc2ccccc2n1CCN1CCCCC1	13µM	.	.	.	.
